Source: PubChem (National Center for Advancing Translational Sciences (NCATS))
A selection: hits, their analogues and other compounds. The true share with any hit is near 2.4%.
Pol beta inh – inhibitors of human DNA polymerase beta | Pol beta primer extension/strand displacement, fluorescence kinetic | 1.3% of 340,000 active | Potency, µM (highest dose often 114 µM), hits mostly inhibitors | P06746
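Human Pol beta at 10 nM; strand-displacement substrate 50 nM final. Compound exposure 15 min at room temperature before start, reaction 10 min at room temperature.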
Pol eta inh – inhibitors of human DNA polymerase eta; AID 588591; Potency, µM (doses to about 114 µM), usual class: inhibitors; Q9Y253; recombinant Pol eta, fluorescent DNA replication assay; 1.2% of 390,000 active
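Pol eta at 10 nM preincubated with compounds 15 min at room temperature; reaction started with fluorescent substrate (50 nM final) and read kinetically at 0 and 10 min.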
WRN helicase inh – WRN helicase (human) inhibition | 0.46% of 360,000 active | Q14191 | WRN helicase unwinding, fluorescent forked duplex, kinetic | Potency, µM (titrated, usually from 114 µM), actives largely listed as inhibitors; further: nearly all actives have a fitted effect of over 55% in size
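Enzyme (20 nM final) and test compound sit together 15 min at room temperature before substrate addition. Substrate is a single-forked duplex oligonucleotide (100 nM) labelled with fluorophore and quencher, with 2 mM ATP; helicase unwinding raises red fluorescence, read kinetically.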
FEN1 inh – inhibitors of human flap endonuclease 1. P39748. AID 588795. Potency, µM (series often up to 114 µM), most hits filed as inhibitors. 0.35% of 390,000 active. Recombinant FEN1 flap cleavage, fluorescence, 15 min; further: nearly all actives have a fitted effect of over 65% in size
Target sequence (P39748 whole entry, looked up): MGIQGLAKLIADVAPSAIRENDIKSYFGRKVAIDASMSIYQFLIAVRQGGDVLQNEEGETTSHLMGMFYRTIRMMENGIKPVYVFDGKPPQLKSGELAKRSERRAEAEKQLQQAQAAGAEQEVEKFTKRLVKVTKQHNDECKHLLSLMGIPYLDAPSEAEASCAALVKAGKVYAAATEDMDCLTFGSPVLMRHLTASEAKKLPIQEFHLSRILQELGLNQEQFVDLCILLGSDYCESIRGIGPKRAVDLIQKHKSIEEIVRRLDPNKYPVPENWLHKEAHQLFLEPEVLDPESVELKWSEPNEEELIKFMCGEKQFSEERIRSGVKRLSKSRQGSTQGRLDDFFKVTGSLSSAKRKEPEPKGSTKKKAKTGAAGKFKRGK
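Steps: FEN1 (10 nM) dispensed; compound added by pin tool; 15 min at room temperature; substrate added to 50 nM final; reads at 0 min and 15 min; data normalized and fitted (four-parameter Hill).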
POLI inh – DNA polymerase iota (human) inhibition; Potency, µM (top dose mostly 115 µM), actives largely listed as inhibitors; 1% of 390,000 active; Pol iota fluorescent replication assay, 10 min; Q9UNA4; AID 588590
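Fluorescent replication assay read twice, at 0 min and 10 min after adding 50 nM (final) substrate. Enzyme (10 nM) and compounds were first incubated 15 min at room temperature; enzyme-free buffer wells were negative controls.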
POLK inh – inhibitors of human DNA polymerase kappa; purified Pol kappa, fluorescent DNA synthesis assay, 10 min; AID 588579; 0.53% of 400,000 active; Potency, µM (highest dose often 107 µM), usual class: inhibitors
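10 nM Pol kappa preincubated 15 min at room temperature with compounds, then reaction started with substrate at 50 nM final. Fluorescence read kinetically at 0 and 10 min; buffer-only wells served as negative control.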
Hits are given with their value; . = inactive; ? = inconclusive; / = not tested or not shown; ! = not confirmed by another sample; [ ] = dose if it differs, or a comment. The call rests on the fitted dose curve; in most records, active means well fitted curve in the direction sought with a large enough effect; inconclusive means small, poorly fitted or top-dose-only effect, or another doubt; inactive means no such curve, though single readings can be large; an effect the other way counts as inactive or inconclusive.

SMILES | Pol beta inh | Pol eta inh | WRN helicase inh | FEN1 inh | POLI inh | POLK inh
Cc1ccc(C)c(NC(=O)CSc2ncc(S(=O)(=O)c3ccc(C)c(Cl)c3)c(=O)[nH]2)c1 | . | . | / | . | . | .
O=C(NC(=S)Nc1cc([N+](=O)[O-])ccc1O)c1ccc2c(c1)OCO2 | 45µM | . | . | . | . | .
CC(/C=C/C1[C@H](C)C[C@H](O[C@@H]2O[C@H](CO)[C@@H](O)[C@H](O)[C@H]2O)CC1(C)C)O[C@H]1O[C@H](CO)[C@@H](O)[C@H](O)[C@H]1O (stereo not given in full) | / | . | . | . | . | .
Cc1cccc(CNc2ncnc3ccc(-c4ccc(C(=O)N(C)C)cc4)cc23)c1 | / | / | / | / | / | .
O=C(O)CCc1c2ccc(=O)c(O)c-2oc2c(O)c(O)ccc12 | / | / | / | 1.41µM | ? | .
O=C1C=CC(=O)N1c1ccccn1 | / | . | . | . | . | .
C#CCn1cc(/C=N/NC(=O)COc2cccc3cccnc23)c2ccccc21 | ? | ? | ? | . | 22.4µM | ?
CCOC(=O)C1=C(Cc2ccc(F)cc2)C(=O)c2ccccc2C1=O | . | ? | 50µM | ? | ? | .
CCOC(=O)c1cc(S(=O)(=O)Nc2ccc(OC)c(Cl)c2)[nH]n1 | . | . | / | . | . | .
CCCCCCCCCCCC[n+]1ccc(C)c2ccccc21 | / | / | / | 35µM | ? | .
CC1(C)Cc2c(c(-c3ccco3)[nH]c(=O)c2C#N)CS1 | 28µM | ? | . | . | 28µM | .
CN(C)c1ccc(/C=C/c2ncnc3ccccc23)cc1 | / | / | / | ? | 40µM | ?
O=[S+]([O-])([O-])c1ccc2c(c1)cc([S+](=O)([O-])[O-])c1nn(-c3ccc(/C=C/c4ccc(-n5nc6c([S+](=O)([O-])[O-])cc7cc([S+](=O)([O-])[O-])ccc7c6n5)cc4[S+](=O)([O-])[O-])c([S+](=O)([O-])[O-])c3)nc12 | / | / | / | ? | ? | 10µM
Cc1nc2nc(C)c(CCC(=O)NCCCN3CCN(c4cccc(Cl)c4)CC3)c(C)n2n1 | . | . | . | . | 32µM! | .
O=C(CSc1nc2[nH]c(=O)cc(O)c2s1)Nc1nccs1 | / | ? | . | . | . | .
CN(C)c1ccc(/C=C/N2C=CCc3c2ccc2ccccc32)cc1 | / | / | / | 11µM | ? | 50µM
COc1ccc(NS(=O)(=O)c2ccc(NC(=S)NC(=O)/C=C/c3ccccc3)cc2)nn1 | . | 79µM | ? | . | ? | .
COc1ccc(S(=O)(=O)N2Cc3ccccc3CC2C(=O)Nc2ccc3c(c2)OCO3)cc1 (stereo not given) | . | . | . | . | . | .
Cc1cccn2c(=O)c3cc(C(=O)NC(C)(C)C)n(C)c3nc12 | . | . | / | . | . | .
CCCc1nn2c(=O)cc(COc3ccc(/C=C(\C#N)C(=O)Nc4ccccc4)cc3)nc2s1 | ? | . | / | . | . | .
COc1cc2nc(N3CCOCC3)nc(NC3CCN(C)CC3)c2cc1OC | / | / | / | ? | . | .
COc1cccc(Nc2ncc3nc(CCc4ccccc4)c(=O)n(CCC#N)c3n2)c1 | / | / | / | / | / | .
CC(C)(C)c1nnc(NS(=O)(=O)c2cc(Cl)ccc2Cl)s1 | . | . | . | . | . | .
CCCCOc1cccc(C(=O)N(Cc2ccc(N(C)C)cc2)C2CCS(=O)(=O)C2)c1 (stereo not given) | . | . | / | . | . | .
O=C(NO)c1ccccc1O | . | . | . | . | . | .
SMILES | Pol beta inh | Pol eta inh | WRN helicase inh | FEN1 inh | POLI inh | POLK inh
CN(C)c1ccc(C(=C2C=CC(=[N+](C)C)C=C2)c2ccc(N(C)C)cc2)cc1 | / | / | / | 39.8µM | . | ?
CCN(Cc1ccccc1)S(=O)(=O)c1ccc2[nH]c3c(c2c1)CCCCC3 | . | . | / | . | . | .
Cc1cc(N)c2ccccc2[n+]1CCCCCCCCCC[n+]1c(C)cc(N)c2ccccc21 | 31.6µM | . | / | / | ? | ?
COc1ccc(CSc2nncn2N)cc1Br | . | . | . | . | . | .
COc1ccc(S(=O)(=O)N2CCc3ccccc32)cc1C(=O)Nc1ccc(C(N)=O)cc1 | / | . | . | . | 89µM | .
Cc1cc(C)cc(Nc2cc(C(=O)NC3CCC(C)CC3)c3ccccc3n2)c1 (stereo not given) | . | 89µM | / | . | . | .
COc1ccc2c(c1)c[n+](C)c1c3cc(OC)c(OC)cc3ccc21 | / | / | . | / | / | /
COc1ccc(CC(=O)n2[nH]c(=O)c3ccccc3c2=O)cc1OC | . | . | . | . | . | .
COc1ccc(-n2c(=O)c(CCc3ccccc3)nc3cnc(OC)nc32)cc1 | / | / | / | / | / | .
O=C(O)COc1ccccc1/C=N/NC(=O)c1cc2ccccc2cc1O | . | . | .[11.6 µM] | . | 14.1µM | ?
COc1ccc(OCC(=O)OCc2cc(=O)n3nc(C4CCCCC4)sc3n2)cc1 | 44.7µM | . | / | . | ? | .
COc1ccc(CC2NCCC3=CC(=O)CCC32)cc1O (stereo not given) | / | . | / | . | 56µM | ?
CCc1ccc(NC(=O)CC2C(=O)N(c3ccc(Cl)cc3)C(=O)N2Cc2cccs2)cc1 (stereo not given) | . | . | / | . | . | .
O=C(Cn1c(=O)n(Cc2ccco2)c(=O)c2c3c(sc21)CCCCC3)Nc1ccccc1 | 31.6µM | 50.1µM | ? | ? | 12.6µM | ?
CC(=O)Nc1cc(N=Cc2ccc(O)cc2O)c(Cl)cc1Cl | . | 45µM | . | . | ? | .
O=C(c1ccco1)N1CCN(C(=O)c2ccc(COc3ccc4c(c3)CCC4)o2)CC1 | 89µM | ? | . | . | ? | .
CN1CCN(c2ncc3nc(-c4cccc(C#N)c4)c(=O)n(C[C@H]4CCCO4)c3n2)CC1 | / | / | / | / | / | .
CCN(CC)S(=O)(=O)c1ccc(C(=O)OCC(=O)NCc2ccco2)cc1 | ? | ? | . | . | ? | ?
O=C(CCC(=O)N1CC2CCCN2c2ccccc21)NCc1ccccc1 (stereo not given) | . | . | / | . | . | .
O=C(N/N=C/c1ccncc1)c1ccc(NC(=O)c2ccc(Cl)cc2)cc1 | . | . | . | . | . | .
Cc1cc(SCC(=O)N/N=C/c2ccc(O)c(O)c2)c(C)cc1Br | 16µM | . | . | . | ? | .
CCCCCCCCCCCNC(=O)c1ccoc1C | . | ? | 50µM | . | . | .
CCCCn1c(N)c(N(CC(C)C)C(=O)c2ccc(C)o2)c(=O)[nH]c1=O | / | . | . | . | . | .
O=C(CSc1nc2sc3c(c2c(=O)n1-c1ccccc1)CCCC3)N/N=C/c1ccccc1C(=O)O | ? | 50µM | . | 50µM | ? | .
Cc1ccc(NC(=O)CC2Nc3cccc4cccc(c34)NC2=O)cc1 (stereo not given) | . | . | / | ? | 5µM | ?
CCOc1ccc(/C=C/C(=O)c2cc(Br)ccc(=O)c2O)cc1 | ? | ? | ? | 45µM | ? | ?
Cc1ccc(NC(=O)N2CCC(CN3CCCC3)CC2)c(C)c1 | . | . | / | . | . | .
O=C(COC(=O)CNC(=O)c1ccc(-c2ccccc2)cc1)NCc1ccco1 | 8.9µM | . | . | . | . | .
